# High-throughput results (PubChem)
# BL2 CD40 inh – CD40 pathway inhibition in BL2 cells | BL2 NF-kB luciferase reporter, CD40L-induced, 4 h | inhibition, % at 10 µM | 0.94% of 83,000 active | AID 1053188;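 active = mean inhibition of at least 50% with a set share of replicates also reaching that level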;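 also: 0% = neutral control wells and 100% = IKK inhibitor VII at 50 µM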
# * hit, by the source's call; [ ] = another dose, or the depositor's remark. This excerpt belongs to a sample that is enriched for hits.
SMILES,BL2 CD40 inh
CC(C)(C)n1nc(-c2cccc3ccccc23)c2c(N)ncnc21,16[25 µM]
CCOC(=O)N1CCN(Cc2ccc(O)c3ncccc23)CC1,65*
Cc1ccc(-c2nnc(-c3ccc4c(c3)OCO4)o2)cc1,-65
CN1C(=O)c2cc(NC(=O)Cc3cccs3)ccc2OC[C@@H]2O[C@@H](CC(=O)NCCc3ccncc3)CC[C@@H]21,-5[25 µM]
O=C(NC1CCCCC1)N1CC2(C1)[C@H](c1ccccc1)[C@H](CO)N2CC1CCCC1,17[25 µM]
CC(C)NC(=O)N1[C@H](C#N)[C@H](c2ccc(C#CC3CCCCC3)cc2)[C@@H]1CO,9
O=C(C1CCOCC1)N1CC(=O)N2[C@H](C1)[C@@H](c1ccc(C#CCc3ccccc3)cc1)[C@@H]2CO,58*[25 µM]
COc1ccc(CN2CC3(C2)[C@H](c2ccccc2)[C@@H](CO)N3CC2CCCC2)cc1,7[25 µM]
COc1ccc(-c2ccc3c(c2)[C@@H]2[C@@H](CCN2C(=O)Nc2ccc(F)cc2)[C@H](CO)N3C)cc1,12
CCCCCC(=O)Nc1cccc2ccccc12,-13
Cc1ccc(OCCn2cnc3c(N)ncnc32)cc1,84*
O=C(NCCc1ccccc1)c1ccc2nccnc2c1,72*
COc1ccccc1N1C(=O)C2CC(C)=C(C)CC2C1=O (configuration not stated),-5
CO[C@@H]1CN(C)C(=O)c2cc(NC(=O)C3CCCC3)ccc2OC[C@H](C)NC[C@@H]1C,0
CN1c2ccc(Br)cc2[C@@H]2[C@@H](CCN2C(=O)CN2CCOCC2)[C@@H]1CO,-3[25 µM]
CCN(C[C@H]1[C@@H](c2ccc(-c3ccccc3F)cc2)[C@@H](CO)N1C(C)=O)C(C)=O,-2[25 µM]
O=C(CC(F)(F)F)N1C[C@@H]2[C@H](c3ccccc31)[C@H](CO)N2C(=O)C1CCCC1,3
COc1ccc(C#Cc2ccc([C@H]3[C@H]4CN(C(=O)c5ccc(F)cc5)CC(=O)N4[C@H]3CO)cc2)cc1,-1[25 µM]
CC1CCN(S(=O)(=O)c2ccc3c(c2)C(Cl)(Cl)C(=O)N3)CC1,53*
CN1[C@H](C(=O)NCCc2ccccc2)[C@@H](CO)[C@@H]2Cn3c(cccc3=O)[C@@H]21,-3[25 µM]
Cc1cc(C(=O)COC(=O)c2ccc(Br)o2)c(C)n1C,-7
COc1ccccc1NC(=O)N(C)C[C@@H]1OCc2ccccc2-c2ccccc2C(=O)N([C@@H](C)CO)C[C@@H]1C,-9
N#C[C@H]1[C@H](c2ccc(C#Cc3ccccc3F)cc2)[C@H](CO)N1C(=O)C1CCC1,-3
COCCNC(=O)[C@H]1[C@H](CO)[C@H]2Cn3c(ccc(-c4ccccc4OC)c3=O)[C@H]2N1C(=O)C1CCC1,-13[25 µM]
COc1ccc2cc(-c3cc(C(=O)O)c4ccccc4n3)ccc2c1,83*
SMILES,BL2 CD40 inh
COc1ccc(C(=O)Nc2ccc(N3CCOCC3)cc2)cc1S(=O)(=O)N1CCCC1,-9
CO/N=C(\Cn1ncc(N2CCOCC2)c(Br)c1=O)c1ccc(Cl)cc1,25
COc1cccc(C#Cc2ccc([C@H]3[C@@H](C#N)N(C(=O)C4CCCC4)[C@@H]3CO)cc2)c1,77*
Cc1cnc(NC(=O)c2ccc(OCC3CCCO3)cc2)s1 (configuration not stated),80*
COCC(=O)N1[C@H](CO)[C@@H](c2ccccc2)[C@@H]1C#N,-1[25 µM]
Cc1noc(C)c1S(=O)(=O)Nc1ccc2c(c1)CC(=O)N([C@@H](C)CO)C[C@H](C)[C@@H](CN(C)Cc1ccc(Oc3ccccc3)cc1)O2,14[25 µM]
O=C1C(=NO)CCc2ccccc21,35*
CN(C)C(=O)[C@@H]1[C@@H](CO)[C@@H]2Cn3c(ccc(-c4ccccc4)c3=O)[C@H]1N2C(=O)C1CC1,-2[25 µM]
CO[C@H]1CN(C)C(=O)c2cc(NC(=O)C3CC3)ccc2OC[C@@H](C)N(C(=O)C2CCOCC2)C[C@@H]1C,-12
OC[C@@H]1[C@H](c2ccc(-c3ccc(F)cc3)cc2)[C@@H]2CN(CCC(F)(F)F)CCCCN12,-17[25 µM]
O=C(Nc1ccc(S(=O)(=O)N2CCCC2)cc1)c1ccc(OCC2CCCO2)cc1 (configuration not stated),24
CCc1csc(N2[C@H](C#N)[C@H](c3ccc(C#Cc4ccc(F)cc4)cc3)[C@H]2CO)n1,77*[25 µM]
COc1cccc(-c2ccc3c(c2)[C@H]2[C@H](CCN2C(=O)C2CCC2)[C@@H](CO)N3)c1,23
CC(C)NC(=O)N1[C@H](CO)[C@@H](c2ccc(C#CC3CCCCC3)cc2)[C@@H]1C#N,19
CN(C)C(=O)c1cc(-c2ccccc2)no1,-48
O=C(Nc1nc2ccccc2s1)c1cnccn1,28
N#C[C@@H]1[C@@H](c2ccc(C#Cc3ccccc3F)cc2)[C@H](CO)N1C(=O)C1CCC1,-29
COc1ccc2c3c(n(C)c2c1)[C@@H](CO)N(C(=O)Nc1ccc(F)cc1)CC31CCN(C(=O)Nc2c(C)noc2C)CC1,18[25 µM]
